In the supplement of paper PMC6522484:
“And” between values parts separate entries of the source, which are not always exact repeats. Equal values may be shown once. ± gives the standard deviation of the averaged measurements.

Tests used:
DLD1 [1] = assay: cell viability (CellTiter-Glo) relative to plate median (fraction of plate median); higher = more viable cells; details: 5 µM; treatment time 24 h; reporter: 7TFP
In short: (§1)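 Stable lentiviral TCF/Wnt firefly luciferase reporters (7TFP or TCF4/Wnt) were present in the colorectal cancer cell lines used. These cells received library compounds at a final 5 µM for 24 h, and parallel plates were read for firefly luciferase or CellTiterGlo luminescence. Each well was normalised to the plate median, and the value reported is the mean of two independent replicates.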

HCT116 = assay: as above; details: 5 µM; treatment time 24 h; reporter: TCF4/Wnt
In short: as §1

SW480 [2] = assay: as above; details: 5 µM; treatment time 24 h; reporter: 7TFP
In short: as §1

DLD1 [3] = assay: TCF/Wnt firefly luciferase reporter signal relative to plate median (fraction of plate median); higher = higher Wnt reporter signal; details: 5 µM; treatment time 24 h; reporter: 7TFP
In short: as §1

SW480 [4] = assay: as above; details: 5 µM; treatment time 24 h; reporter: 7TFP
In short: as §1

CNCCc1ccccn1
cell viability (DLD1 [1]): 0.835 ± 0.059 | cell viability (HCT116): 0.979 ± 0.086 | cell viability (SW480 [2]): 0.958 ± 0.027 | TCF/Wnt firefly luciferase reporter signal (DLD1 [3]): 1.08 ± 0.21 | TCF/Wnt firefly luciferase reporter signal (SW480 [4]): 1.1 ± 0.05

CC[C@H]1OC(=O)[C@H](C)[C@@H](O[C@H]2C[C@@](C)(OC)[C@@H](O)[C@H](C)O2)[C@H](C)[C@@H](O[C@@H]2O[C@H](C)C[C@H](N(C)C)[C@H]2O)[C@](C)(O)C[C@@H](C)C(=O)[C@H](C)[C@@H](O)[C@]1(C)O
cell viability (DLD1 [1]): 1.01 ± 0.05 | cell viability (HCT116): 0.986 ± 0.034 | cell viability (SW480 [2]): 1 ± 0.028 | TCF/Wnt firefly luciferase reporter signal (DLD1 [3]): 0.924 ± 0.09 | TCF/Wnt firefly luciferase reporter signal (SW480 [4]): 0.874 ± 0.051

O[C@H]1[C@H](O)[C@@H](O)[C@H](O)[C@@H](O)[C@H]1O
cell viability (DLD1 [1]): 0.938 ± 0.03 | cell viability (HCT116): 0.922 ± 0.097 | cell viability (SW480 [2]): 0.931 ± 0.0057 | TCF/Wnt firefly luciferase reporter signal (DLD1 [3]): 1.12 ± 0.042 | TCF/Wnt firefly luciferase reporter signal (SW480 [4]): 1.07 ± 0.035

O=C(CCCN1CCN(c2ccccn2)CC1)c1ccc(F)cc1
cell viability (DLD1 [1]): 1.03 ± 0.028 | cell viability (HCT116): 0.963 ± 0.12 | cell viability (SW480 [2]): 0.994 ± 0.023 | TCF/Wnt firefly luciferase reporter signal (DLD1 [3]): 0.985 ± 0.064 | TCF/Wnt firefly luciferase reporter signal (SW480 [4]): 1.01 ± 0.028

CCC(O)CC1CCC(C(C)C(=O)OC(C)CC2CCC(C(C)C(=O)O)O2)O1 (stereo not given) [Bonactin]
cell viability (DLD1 [1]): 0.944 ± 0.027 | cell viability (HCT116): 0.941 ± 0.11 | cell viability (SW480 [2]): 0.974 ± 0.0014 | TCF/Wnt firefly luciferase reporter signal (DLD1 [3]): 0.962 ± 0.054 | TCF/Wnt firefly luciferase reporter signal (SW480 [4]): 0.87 ± 0.12

Oc1cc(O)c2c(c1)O[C@H](c1ccc(O)c(O)c1)[C@H](O)C2
cell viability (DLD1 [1]): 0.953 and 0.936 | cell viability (HCT116): 1.03 and 0.956 | cell viability (SW480 [2]): 1.01 and 1.06 | TCF/Wnt firefly luciferase reporter signal (DLD1 [3]): 0.934 and 1.07 | TCF/Wnt firefly luciferase reporter signal (SW480 [4]): 0.985 and 1.08

COc1ccc([C@H]2Oc3cc(OC)cc(OC)c3C[C@H]2O)cc1
cell viability (DLD1 [1]): 1 ± 0.029 | cell viability (HCT116): 0.941 ± 0.098 | cell viability (SW480 [2]): 0.9645 ± 0.005 | TCF/Wnt firefly luciferase reporter signal (DLD1 [3]): 0.923 ± 0.046 | TCF/Wnt firefly luciferase reporter signal (SW480 [4]): 1.03 ± 0.052

O=S(=O)(O)CCS
cell viability (DLD1 [1]): 1.01 ± 0.058 | cell viability (HCT116): 1.06 ± 0.014 | cell viability (SW480 [2]): 1.02 ± 0.054 | TCF/Wnt firefly luciferase reporter signal (DLD1 [3]): 1.01 ± 0.19 | TCF/Wnt firefly luciferase reporter signal (SW480 [4]): 1.1 ± 0.028

CCN(CC)CCNC(=O)c1ccc(NC(C)=O)cc1
cell viability (DLD1 [1]): 1.01 ± 0.075 | cell viability (HCT116): 1.05 ± 0.071 | cell viability (SW480 [2]): 1.06 ± 0.035 | TCF/Wnt firefly luciferase reporter signal (DLD1 [3]): 1.08 ± 0.028 | TCF/Wnt firefly luciferase reporter signal (SW480 [4]): 1.14 ± 0.014

CN(C(=O)CN(CCO)CC(=O)N(C)C(C)(C)Cc1ccccc1)C(C)(C)Cc1ccccc1
cell viability (DLD1 [1]): 1.01 ± 0.022 | cell viability (HCT116): 1.04 ± 0.11 | cell viability (SW480 [2]): 1.11 | TCF/Wnt firefly luciferase reporter signal (DLD1 [3]): 1.15 ± 0.05 | TCF/Wnt firefly luciferase reporter signal (SW480 [4]): 1.025 ± 0.0071

CN1C(=O)CC[C@H]1c1cccnc1
cell viability (DLD1 [1]): 1.03 ± 0.035 | cell viability (HCT116): 1.1 ± 0.078 | cell viability (SW480 [2]): 1.07 ± 0.014 | TCF/Wnt firefly luciferase reporter signal (DLD1 [3]): 1.06 ± 0.057 | TCF/Wnt firefly luciferase reporter signal (SW480 [4]): 0.94 ± 0.073

CC(=O)N[C@@H](CC(C)C)C(=O)O
cell viability (DLD1 [1]): 1.04 ± 0.014 | cell viability (HCT116): 1.04 ± 0.093 | cell viability (SW480 [2]): 0.966 ± 0.062 | TCF/Wnt firefly luciferase reporter signal (DLD1 [3]): 1.03 ± 0.18 | TCF/Wnt firefly luciferase reporter signal (SW480 [4]): 1.13 ± 0.057

O=NN(CCCl)C(=O)NCCCl
cell viability (DLD1 [1]): 1.05 ± 0.014 | cell viability (HCT116): 1.06 ± 0.05 | cell viability (SW480 [2]): 1.04 | TCF/Wnt firefly luciferase reporter signal (DLD1 [3]): 1.19 ± 0.021 | TCF/Wnt firefly luciferase reporter signal (SW480 [4]): 1.045 ± 0.0071

COc1cccc2c1CCC1CC(=O)CC[C@]21C (stereo not given in full)
cell viability (DLD1 [1]): 1.06 ± 0.014 | cell viability (HCT116): 1.02 ± 0.086 | cell viability (SW480 [2]): 1.02 ± 0.035 | TCF/Wnt firefly luciferase reporter signal (DLD1 [3]): 0.972 ± 0.016 | TCF/Wnt firefly luciferase reporter signal (SW480 [4]): 1.04 ± 0.17

N[C@H]1C(O)O[C@H](CO)[C@@H](O)[C@@H]1O (stereo not given in full)
cell viability (DLD1 [1]): 0.973 ± 0.037 | cell viability (HCT116): 0.993 ± 0.024 | cell viability (SW480 [2]): 0.99 ± 0.013 | TCF/Wnt firefly luciferase reporter signal (DLD1 [3]): 1.12 | TCF/Wnt firefly luciferase reporter signal (SW480 [4]): 1.06 ± 0.021

CN(Cc1cc(Br)cc(Br)c1N)C1CCCCC1
cell viability (DLD1 [1]): 0.975 ± 0.036 | cell viability (HCT116): 1.04 ± 0.035 | cell viability (SW480 [2]): 0.905 ± 0.052 | TCF/Wnt firefly luciferase reporter signal (DLD1 [3]): 0.8435 ± 0.0035 | TCF/Wnt firefly luciferase reporter signal (SW480 [4]): 0.867 ± 0.022

Nc1ncnc2c1ncn2[C@@H]1O[C@H](CO)[C@@H](O)[C@@H]1O
cell viability (DLD1 [1]): 0.9735 ± 0.0078 | cell viability (HCT116): 1.01 ± 0.021 | cell viability (SW480 [2]): 0.975 ± 0.034 | TCF/Wnt firefly luciferase reporter signal (DLD1 [3]): 1.08 ± 0.064 | TCF/Wnt firefly luciferase reporter signal (SW480 [4]): 1.05 ± 0.05

O=c1c(O)cc([C@H]2Oc3cc(O)cc(O)c3C[C@H]2O)cc2c([C@H]3Oc4cc(O)cc(O)c4C[C@H]3O)cc(O)c(O)c12
cell viability (DLD1 [1]): 0.934 ± 0.033 | cell viability (HCT116): 1.01 ± 0.02 | cell viability (SW480 [2]): 0.966 ± 0.02 | TCF/Wnt firefly luciferase reporter signal (DLD1 [3]): 0.949 ± 0.044 | TCF/Wnt firefly luciferase reporter signal (SW480 [4]): 1.04 ± 0.1

O=C(c1ccc(OCCN2CCCCC2)cc1)c1c(-c2ccc(O)cc2)sc2cc(O)ccc12
cell viability (DLD1 [1]): 0.933 | cell viability (HCT116): 1.01 ± 0.1 | cell viability (SW480 [2]): 0.938 ± 0.066 | TCF/Wnt firefly luciferase reporter signal (DLD1 [3]): 0.879 ± 0.0042 | TCF/Wnt firefly luciferase reporter signal (SW480 [4]): 0.926 ± 0.078

CC(=O)OCC(=O)[C@@]1(O)CC[C@H]2[C@@H]3CC[C@@H]4C[C@H](O)CC[C@]4(C)[C@H]3C(=O)C[C@@]21C
cell viability (DLD1 [1]): 0.905 ± 0.11 | cell viability (HCT116): 1 ± 0.071 | cell viability (SW480 [2]): 0.939 ± 0.011 | TCF/Wnt firefly luciferase reporter signal (DLD1 [3]): 0.968 ± 0.036 | TCF/Wnt firefly luciferase reporter signal (SW480 [4]): 0.885 ± 0.019

Oc1ccc([C@H]2Oc3cc(O)cc(O)c3C[C@H]2O)cc1
cell viability (DLD1 [1]): 1.045 ± 0.0071 | cell viability (HCT116): 1.01 ± 0.14 | cell viability (SW480 [2]): 0.974 ± 0.021 | TCF/Wnt firefly luciferase reporter signal (DLD1 [3]): 1.01 ± 0.12 | TCF/Wnt firefly luciferase reporter signal (SW480 [4]): 1.01 ± 0.07

COc1ccc2ccc(=O)oc2c1CC=C(C)C
cell viability (DLD1 [1]): 1.04 ± 0.13 | cell viability (HCT116): 1.01 ± 0.026 | cell viability (SW480 [2]): 0.985 ± 0.036 | TCF/Wnt firefly luciferase reporter signal (DLD1 [3]): 1.01 ± 0.033 | TCF/Wnt firefly luciferase reporter signal (SW480 [4]): 0.99 ± 0.071

CCCC(=O)O[C@]1(C(=O)CO)CC[C@H]2[C@@H]3CCC4=CC(=O)CC[C@]4(C)[C@H]3[C@@H](O)C[C@@]21C
cell viability (DLD1 [1]): 0.965 ± 0.03 | cell viability (HCT116): 0.958 ± 0.16 | cell viability (SW480 [2]): 1.02 | TCF/Wnt firefly luciferase reporter signal (DLD1 [3]): 0.895 ± 0.016 | TCF/Wnt firefly luciferase reporter signal (SW480 [4]): 0.956 ± 0.0057

COc1cc(C(=O)NCCCCCC(=O)O)cc(OC)c1OC
cell viability (DLD1 [1]): 0.981 ± 0.015 | cell viability (HCT116): 0.921 ± 0.044 | cell viability (SW480 [2]): 1.01 ± 0.014 | TCF/Wnt firefly luciferase reporter signal (DLD1 [3]): 0.865 ± 0.023 | TCF/Wnt firefly luciferase reporter signal (SW480 [4]): 0.902 ± 0.046

CCN(CC)C(C)CN1c2ccccc2Sc2ccccc21 (stereo not given)
cell viability (DLD1 [1]): 1.07 ± 0.11 | cell viability (HCT116): 1.02 ± 0.12 | cell viability (SW480 [2]): 0.998 ± 0.045 | TCF/Wnt firefly luciferase reporter signal (DLD1 [3]): 0.927 ± 0.3 | TCF/Wnt firefly luciferase reporter signal (SW480 [4]): 1.05 ± 0.078

CN(C)CCc1c[nH]c2ccc(CS(=O)(=O)N3CCCC3)cc12
cell viability (DLD1 [1]): 0.875 ± 0.04 | cell viability (HCT116): 0.929 ± 0.088 | cell viability (SW480 [2]): 0.999 ± 0.086 | TCF/Wnt firefly luciferase reporter signal (DLD1 [3]): 1.17 ± 0.035 | TCF/Wnt firefly luciferase reporter signal (SW480 [4]): 1.06 ± 0.088

COC(=O)[C@@H]1OC(=O)[C@H]2O[C@@]23[C@@]1(C)CCC1[C@@]2(C)CCC(=O)C(C)(C)C2C[C@@H](OC(C)=O)[C@]13C (stereo not given in full)
cell viability (DLD1 [1]): 0.995 ± 0.078 | cell viability (HCT116): 1.1 ± 0.085 | cell viability (SW480 [2]): 1.01 ± 0.034 | TCF/Wnt firefly luciferase reporter signal (DLD1 [3]): 0.994 ± 0.037 | TCF/Wnt firefly luciferase reporter signal (SW480 [4]): 0.967 ± 0.038

O=C(O)/C=C/c1ccccc1
cell viability (DLD1 [1]): 1.09 ± 0.17 | cell viability (HCT116): 1.08 ± 0.092 | cell viability (SW480 [2]): 1.09 ± 0.035 | TCF/Wnt firefly luciferase reporter signal (DLD1 [3]): 0.928 ± 0.086 | TCF/Wnt firefly luciferase reporter signal (SW480 [4]): 1.05 ± 0.035

N[C@H](Cc1ccccc1)C(=O)O
cell viability (DLD1 [1]): 1.03 ± 0.066 | cell viability (HCT116): 1.07 ± 0.064 | cell viability (SW480 [2]): 1.01 ± 0.078 | TCF/Wnt firefly luciferase reporter signal (DLD1 [3]): 1.17 ± 0.05 | TCF/Wnt firefly luciferase reporter signal (SW480 [4]): 1 ± 0.15

CN1CC(=O)N2[C@H](c3ccc4c(c3)OCO4)c3[nH]c4ccccc4c3C[C@@H]2C1=O
cell viability (DLD1 [1]): 0.995 ± 0.079 | cell viability (HCT116): 1.08 ± 0.028 | cell viability (SW480 [2]): 0.995 ± 0.021 | TCF/Wnt firefly luciferase reporter signal (DLD1 [3]): 0.973 ± 0.081 | TCF/Wnt firefly luciferase reporter signal (SW480 [4]): 0.941 ± 0.098
